Consider 16 compounds from PubChem BioAssay (Tox21).

“And” between values parts separate entries of the source, which are not always exact repeats. Identical values can stand only once. Values without a mark were called inactive. The source made the active and inactive calls. Unless noted, the call rests on the fitted dose curve; in most records, active means well fitted curve in the direction sought with a large enough effect in the repeat runs; inconclusive means weak or mixed curves; inactive means no such curve, though single readings can be large; an effect the other way counts as inactive or inconclusive.

Test [1] is described as follows: qHTS assay to identify small molecule antagonists of the glucocorticoid receptor (GR) signaling pathway - cell viability counter screen (AID 720693). Further: nearly all actives have a fitted effect of over 55% in size. Further: potency means the concentration at half of the fitted maximal effect. Background: In qHTS, concentration-response curves come from the screen itself.
Test [2] can be described thus: qHTS assay for identifying genotoxic compounds that show differential cytotoxicity against isogenic chicken DT40 cell lines with known DNA damage response pathways - Rev3 mutant cell line (AID 743014). Further: nearly all actives have a fitted effect of over 55% in size. Further: potency means the concentration at half of the fitted maximal effect.
Test [3] can be described thus: qHTS assay for identifying genotoxic compounds that show differential cytotoxicity against isogenic chicken DT40 cell lines with known DNA damage response pathways - Rad54/Ku70 mutant cell line (AID 743015). Further: nearly all actives have a fitted effect of over 60% in size. Further: potency means the concentration at half of the fitted maximal effect.
Test [4] is described as follows: qHTS assay to identify small molecule antagonists of the androgen receptor (AR) signaling pathway - cell viability counter screen (AID 743033; further: nearly all actives have a fitted effect of over 45% in size; further: potency means the concentration at half of the fitted maximal effect).
The target in test [5] is Androgen receptor (Homo sapiens) (UniProt P10275). Kind of test: qHTS assay to identify small molecule agonists of the androgen receptor (AR) signaling pathway using the MDA cell line (AID 743040; further: nearly all actives have a fitted effect of over 20% in size). The method, boiled down:
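Human breast carcinoma MDA-kb2 reporter cells (MMTV-luc, AR/GR elements) were treated for 16 h at 37C in 0% CO2 following a 5 h settling period. Signal was quantified by ONE-Glo luminescence.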

The nature of test [6]: qHTS assay to identify small molecule antagonists of the androgen receptor (AR) signaling pathway using the MDA cell line - cell viability counter screen (AID 743041; further: nearly all actives have a fitted effect of over 45% in size; further: potency means the concentration at half of the fitted maximal effect). In short, it runs like this: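 Same-well cytotoxicity was assessed by CellTiter-Fluor in MDA-kb2 AR-luc cells after 16 h of compound treatment under R1881 agonism.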
Test [7] deals with Androgen receptor (Homo sapiens) (UniProt P10275). Kind of test: qHTS assay to identify small molecule antagonists of the androgen receptor (AR) signaling pathway using the MDA cell line (AID 743042; further: nearly all actives have a fitted effect of over 55% in size). In short, it runs like this: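 MDA-kb2 breast carcinoma cells carrying MMTV-luciferase (AR/GR responsive) were co-treated with compounds and the agonist R1881 for 16 h at 37C. Inhibition read as ONE-Glo luminescence; CellTiter-Fluor fluorescence measured in parallel for cytotoxicity.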

Test [8] is described as follows: qHTS assay to identify small molecule antagonists of the thyroid receptor (TR) signaling pathway - cell viability counter screen (AID 743064). Further: nearly all actives have a fitted effect of over 50% in size. Further: potency means the concentration at half of the fitted maximal effect. In short, it runs like this:
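GH3.TRE-Luc rat pituitary cells dosed after 4 hr plating, co-stimulated with T3 at 1 nM final, incubated 23.5 h at 37 C. Viability measured in the same wells by CellTiter-Fluor fluorescence after 30 min further at 37 C.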

Test [9] is described as follows: qHTS assay to identify small molecule antagonists of the thyroid receptor (TR) signaling pathway (AID 743065). Further: nearly all actives have a fitted effect of over 55% in size. Further: potency means the concentration at half of the fitted maximal effect. The method, boiled down: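 GH3.TRE-Luc rat pituitary cells (two TREs driving luciferase) were dosed with compound, then stimulated with 1 nM T3 (final) for 23.5 h at 37 C. ONE-Glo luminescence was the read-out, with CellTiter-Fluor fluorescence as the cytotoxicity counter-screen.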

Test [10] has as its system thyroid hormone receptor (rat, GH3 cells). Description: qHTS assay to identify small molecule agonists of the thyroid receptor (TR) signaling pathway (AID 743066; calls by dose curve).
Test [11] deals with Estrogen receptor (Homo sapiens) (UniProt P03372). Kind of test: qHTS assay to identify small molecule antagonists of the estrogen receptor alpha (ER-alpha) signaling pathway (AID 743069; active means well fitted curve in the direction sought with a large enough effect in the signal ratio in the repeat runs, not every such curve was filed as active; inconclusive means weak or mixed curves, or effect the other way; inactive means no such curve, though single readings can be large or run the other way; the % refers to the signal ratio; further: potency means the concentration at half of the fitted maximal effect). The method, boiled down:
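Reporter cells (ER-alpha-bla, HEK293 background) are conditioned overnight in stripped-serum medium (2% charcoal-stripped FBS). Compound and 17beta-estradiol exposure runs 18 hr at 37C, 5% CO2.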

For test [12] the target is unchanged. Description: qHTS assay to identify small molecule agonists of the estrogen receptor alpha (ER-alpha) signaling pathway (AID 743075; calls by dose curve;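 further: HEK293 GripTite cells with ER-alpha and UAS-driven beta-lactamase reporter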). As to conditions: HEK293 ER-alpha-UAS-bla, beta-lactamase FRET ratio, 18 h; activation: at 70.1 µM (top of the series).
Test [13] in a line: qHTS assay to identify small molecule antagonists of the estrogen receptor alpha (ER-alpha) signaling pathway using the BG1 cell line (AID 743080; calls by dose curve;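 further: BG1 cells stimulated with 17beta-estradiol alongside compound; nearly all actives have a fitted effect of over 25% in size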). In short, it runs like this:
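Readout is ONE-Glo luminescence, taken 30 min at room temperature after reagent addition, preceded by a CellTiter-Fluor viability read; BG1-Luc-4E2 cells had received compound and 17beta-estradiol for 21.5 h at 37 C.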

Test [14] is described as follows: qHTS assay to identify small molecule antagonists of the estrogen receptor alpha (ER-alpha) signaling pathway using the BG1 cell line - cell viability counter screen (AID 743081).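 Further: compound given together with 17beta-estradiol as the ER stimulus; nearly all actives have a fitted effect of over 45% in size.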
Test [15] concerns the target Aromatase (Homo sapiens) (UniProt P11511). Kind of test: qHTS assay to identify aromatase inhibitors (AID 743083). Further: nearly all actives have a fitted effect of over 55% in size. Further: potency means the concentration at half of the fitted maximal effect.
Test [16] is described as follows: qHTS assay to identify aromatase inhibitors - cell viability counter screen (AID 743084). Further: potency means the concentration at half of the fitted maximal effect.
Test [17] is described as follows: qHTS assay for identifying genotoxic compounds that show differential cytotoxicity against isogenic chicken DT40 cell lines with known DNA damage response pathways - wild type cell line (AID 743012). Further: nearly all actives have a fitted effect of over 60% in size. Further: potency means the concentration at half of the fitted maximal effect. The method, boiled down:
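Cells (DT40 wild type, 300/well) are treated with DMSO-dissolved compounds after a ~0.5 h pre-incubation and kept 40 h at 37 C/5% CO2. Viability is then measured by CellTiter-Glo luminescence following 30 min at room temperature.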

The target of test [18] is Estrogen receptor (Homo sapiens) (UniProt P03372). Description: qHTS assay to identify small molecule agonists of the estrogen receptor alpha (ER-alpha) signaling pathway using the BG1 cell line (AID 743079). Further: nearly all actives have a fitted effect of over 20% in size. Particulars: BG1Luc4E2 cells, ERE-luciferase agonist, 22 h; at 70.3 µM (top of the series).
The nature of test [19]: qHTS assay to identify small molecule antagonists of the estrogen receptor alpha (ER-alpha) signaling pathway - cell viability counter screen (AID 743074; calls by dose curve;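 further: HEK293 cells carrying ER-alpha-UAS-bla reporter stimulated with 17beta-estradiol; nearly all actives have a fitted effect of over 45% in size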; further: potency means the concentration at half of the fitted maximal effect).
Test [20] deals with Androgen receptor (Homo sapiens) (UniProt P10275). Description: qHTS assay to identify small molecule agonists of the androgen receptor (AR) signaling pathway (AID 743036; active means well fitted activation curve with a large enough effect in the signal ratio in the repeat runs, with a control signal flat, not every such curve was filed as active; inconclusive means weak or mixed curves, or effect the other way; inactive means no such curve, though single readings can be large or run the other way; the % refers to the signal ratio). In short, it runs like this:
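AR-UAS-bla HEK293 cells, plated 4 h before dosing, were treated with compound for 16 h at 37C. beta-Lactamase reporter read after 2 h with LiveBLAzer B/G FRET substrate at room temperature.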
On the % scale 0 is the no-effect control and ±100 the full control effect.

Androgen receptor (Homo sapiens), sequence (P10275 whole entry, looked up): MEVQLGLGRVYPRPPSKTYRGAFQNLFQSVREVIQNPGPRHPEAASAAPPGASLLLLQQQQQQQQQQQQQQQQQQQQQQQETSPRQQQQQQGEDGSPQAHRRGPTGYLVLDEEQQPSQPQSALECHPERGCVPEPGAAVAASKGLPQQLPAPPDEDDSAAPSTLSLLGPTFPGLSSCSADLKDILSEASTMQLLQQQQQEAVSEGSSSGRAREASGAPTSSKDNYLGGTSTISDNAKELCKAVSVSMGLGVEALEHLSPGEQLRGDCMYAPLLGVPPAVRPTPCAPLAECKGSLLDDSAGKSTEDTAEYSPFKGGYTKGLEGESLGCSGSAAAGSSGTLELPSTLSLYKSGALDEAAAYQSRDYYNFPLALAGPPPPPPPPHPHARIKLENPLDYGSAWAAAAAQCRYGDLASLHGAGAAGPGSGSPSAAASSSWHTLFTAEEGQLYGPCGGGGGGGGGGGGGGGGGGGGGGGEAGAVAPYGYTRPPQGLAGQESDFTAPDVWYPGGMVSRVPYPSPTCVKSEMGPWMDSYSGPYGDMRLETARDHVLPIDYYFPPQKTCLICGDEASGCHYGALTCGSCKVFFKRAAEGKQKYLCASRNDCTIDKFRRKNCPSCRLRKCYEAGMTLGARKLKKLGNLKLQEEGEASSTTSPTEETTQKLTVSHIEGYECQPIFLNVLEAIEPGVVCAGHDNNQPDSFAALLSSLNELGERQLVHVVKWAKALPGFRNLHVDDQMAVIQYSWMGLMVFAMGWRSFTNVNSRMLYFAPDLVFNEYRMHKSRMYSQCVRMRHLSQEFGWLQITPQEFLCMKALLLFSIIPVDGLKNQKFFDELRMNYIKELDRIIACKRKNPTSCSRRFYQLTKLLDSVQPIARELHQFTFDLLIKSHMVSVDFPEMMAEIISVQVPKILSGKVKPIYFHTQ
Aromatase (Homo sapiens), sequence (P11511 whole entry, looked up): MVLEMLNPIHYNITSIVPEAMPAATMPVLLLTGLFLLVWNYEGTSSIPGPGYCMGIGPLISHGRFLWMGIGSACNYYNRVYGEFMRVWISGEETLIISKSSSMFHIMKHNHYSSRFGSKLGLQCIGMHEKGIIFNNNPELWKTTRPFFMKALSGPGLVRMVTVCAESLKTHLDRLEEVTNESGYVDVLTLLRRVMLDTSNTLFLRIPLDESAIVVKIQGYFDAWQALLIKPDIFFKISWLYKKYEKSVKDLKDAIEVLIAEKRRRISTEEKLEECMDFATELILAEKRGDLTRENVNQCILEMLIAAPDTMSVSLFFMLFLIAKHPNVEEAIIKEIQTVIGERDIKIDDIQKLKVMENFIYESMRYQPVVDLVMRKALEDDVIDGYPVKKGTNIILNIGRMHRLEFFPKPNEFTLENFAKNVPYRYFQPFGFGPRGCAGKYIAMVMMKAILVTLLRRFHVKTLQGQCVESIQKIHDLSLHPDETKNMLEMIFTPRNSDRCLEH
Estrogen receptor (Homo sapiens), sequence (P03372 whole entry, looked up): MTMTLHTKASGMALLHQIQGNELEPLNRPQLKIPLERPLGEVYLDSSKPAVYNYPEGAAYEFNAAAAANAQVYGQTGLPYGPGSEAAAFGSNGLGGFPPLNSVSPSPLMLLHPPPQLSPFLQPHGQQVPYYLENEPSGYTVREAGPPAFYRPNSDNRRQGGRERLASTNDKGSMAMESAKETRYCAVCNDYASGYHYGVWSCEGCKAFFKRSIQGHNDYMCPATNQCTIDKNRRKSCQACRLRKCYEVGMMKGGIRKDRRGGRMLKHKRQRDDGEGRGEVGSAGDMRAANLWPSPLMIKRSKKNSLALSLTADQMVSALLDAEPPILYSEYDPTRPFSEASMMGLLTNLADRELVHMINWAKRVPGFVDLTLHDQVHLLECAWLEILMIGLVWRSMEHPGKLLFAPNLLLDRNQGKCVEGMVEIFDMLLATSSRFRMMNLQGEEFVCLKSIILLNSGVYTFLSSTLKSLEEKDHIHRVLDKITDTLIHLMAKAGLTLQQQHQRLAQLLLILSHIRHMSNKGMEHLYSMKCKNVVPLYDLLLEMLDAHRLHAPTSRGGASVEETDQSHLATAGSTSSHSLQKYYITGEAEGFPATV

In the case of `CS(=O)(=O)CCNCc1ccc(-c2ccc3ncnc(Nc4ccc(OCc5cccc(F)c5)c(Cl)c4)c3c2)o1`, the Potency entry in [1], in [2], in test [3], in test [4], in [5] and in test [6] was “inactive” in each case. Also, the Potency entry in test [7], in test [8], in test [9], in test [10], in [11] and in test [12] was “inactive” each time. Besides, the Potency entry in test [13], in test [14], in test [15] and in test [16] was “inactive” each time.
Consider `N=C1N=C(N)c2cc3ccccc3cc21`, for which the Potency in test [1] was 21.9 µM (active); in test [17], 9.69 µM (active); in test [2] it was 27.3 µM (active); in test [3], 27.3 µM (active); in [8], 12.9 µM (active); in [9] it was 13.7 µM (active). Further, the Potency was 19.9 µM (active) in test [15] and 61.1 µM (active) in [16]. Further, in test [10], the Potency entry was “inactive”.
For `CC(C)C(C)(C)C(C)(C)C(C)(C)S`, the Potency entry in test [1], in test [17], in [6], in test [7], in [10] and in test [11] was “inactive” in each case. Besides, the Potency entry in [12], in [13] and in [14] was “inactive” throughout. In addition, in [18], the activation was 4.61%.
`O=c1cc(-c2ccc(O)cc2)oc2cc(O)cc(O)c12`: the Potency was 49 µM (active) in [1]; 69.5 µM (active) and 27.3 µM (active) in test [2]; 31 µM (active) and 13.7 µM (active) in test [3]; 55.2 µM (active) in test [8]; 61.9 µM (active) and 30.6 µM (active) in [9]. The Potency entry in test [4], in [6] and in test [10] was “inactive” in each case.
Consider `CC(C)=CCOc1ccc(/C=C/C(=O)c2ccc(OCC=C(C)C)cc2OCC(=O)O)cc1`, for which the Potency result in [1], in [17], in [4], in [5], in test [7] and in test [19] was “inactive” in each case. Further, the Potency entry in test [12], in [13], in test [14], in test [15] and in test [16] was “inactive” in each case. The Potency in test [9] is 26.6 µM (active); in [11], 16.9 µM [inconclusive] (active). Besides, the activation in [18] was -17.4%.
With `Clc1ccc2n[nH]nc2c1`, the Potency entry in test [1], in test [17], in test [4], in test [6], in test [9] and in test [10] was “inactive” each time. The Potency result in test [19], in test [14], in test [15] and in test [16] was “inactive” in each case.
`O=C(NOCC1CC1)c1ccc(F)c(F)c1Nc1ccc(I)cc1Cl`: the Potency is 23.9 µM (active) in [1]; 29.8 µM (active) in test [17]; 29.8 µM (active) in test [2]; 15 µM (active) in [8]; 13.3 µM (active) in test [9]; 3.79 µM [inconclusive] (active) in test [11]. The Potency result in [5], in test [6], in test [12], in test [14] and in [15] was “inactive” each time.
On to `C=C(C)C(=O)OCC[N+](C)(C)C`, for which the Potency entry in [1], in [4], in test [20], in test [7], in test [10] and in test [19] was “inactive” throughout. Also, the Potency entry in [14], in [15] and in test [16] was “inactive” each time. The Potency is 38.4 µM (active) in [3] and 60.9 µM (active) in test [8].
As for `O=C(c1ccc(F)cc1)C1CCN(CCn2c(=O)[nH]c3ccccc3c2=O)CC1`, the Potency entry in test [1], in test [2], in [4], in test [5], in [6] and in test [7] was “inactive” each time. Further, the Potency entry in test [8], in test [9], in test [10], in [11], in [19] and in test [12] was “inactive” in each case. Also, the Potency entry in [13], in test [14], in [15] and in [16] was “inactive” in each case. Besides, the activation in [18] was 21.8%.
As to `Cc1ccc2oc(CN(Cc3ccccc3)C(=O)Nc3c(F)cc(F)cc3F)c(-c3ccc(Cl)cc3)c2c1`, the Potency result in [1], in test [6], in test [10], in [11], in test [19] and in test [12] was “inactive” throughout. Besides, the Potency result in test [13], in test [14] and in test [16] was “inactive” throughout. The Potency was 13.3 µM (active) in test [2] and 14.9 µM (active) in test [3]. Moreover, the activation in test [18] is -12.5%.
Consider `CCOc1ccc2nc3cc(N)ccc3c(N)c2c1`, for which the Potency entry in [1], in test [4], in test [6], in test [10], in test [11] and in test [19] was “inactive” in each case. For the same compound, the Potency in test [2] and in test [3] was 26.6 µM (active) in each case. Moreover, the activation in test [18] was -22.3%.
As to `CC(NN)c1ccccc1` (stereo unspecified), the Potency entry in [1], in test [2], in test [3], in test [4], in [19] and in test [13] was “inactive” in each case. In addition, the Potency result in [14], in test [15] and in [16] was “inactive” each time.
Take `CCC(Cl)C(Cl)C(Cl)CC(Cl)C(Cl)C(C)Cl` (stereo unspecified): the Potency result in [1], in test [4], in test [6], in test [10], in test [19] and in test [14] was “inactive” throughout. The Potency entry in test [15] and in [16] was “inactive” throughout. Moreover, the Potency in test [2] and in test [3] was 54.5 µM (active) throughout.
Turning to `O=C(Nc1ccc(Oc2ccc(Cl)cc2)c(Cl)c1)c1cc(I)cc(I)c1O`, the Potency in [1] was 6.01 µM (active); in [9], 29.8 µM (active); in test [19], 6.01 µM (active). Moreover, the Potency entry in test [2], in test [3], in test [4], in [6], in [14] and in test [15] was “inactive” each time. In addition, in test [16], the Potency result is “inactive”.
On to `CCOC(=O)O[C@H](C)OC(=O)c1ccc2c(c1)cc(C(=O)NC1CCN(C(C)C)CC1)n2Cc1cc(-c2ccc(Cl)s2)on1`, for which the Potency in test [1] is 20.4 µM (active); in test [2], 11.4 µM (active); in test [3], 11.4 µM (active); in test [4], 7.25 µM (active); in test [6], 57.1 µM (active); in test [9], 4.54 µM (active). Further, the Potency in test [19] is 45.8 µM (active); in test [15] it was 14.3 µM (active); in test [16], 18.1 µM (active). In addition, the Potency entry in [14] is “inactive”.
Regarding `Oc1ccc2c(c1)-c1ccccc1C2`, the Potency entry in test [1], in test [20], in [5], in test [7], in test [8] and in test [10] was “inactive” each time. Further, the Potency result in [19], in [14] and in test [16] was “inactive” each time. Also, the Potency in test [2] is 54.5 µM (active).
